Laboratory results from PubChem BioAssay (EPA / NIEHS).
Active and inactive are the calls of the source. Rule for the calls: active = hit-call score of the fitted dose curve at least 0.9, where 1 is the maximum; inactive = score below 0.9.

Test: ATG_M_61_CIS: Attagene CIS-FACTORIAL HepG2 Assay for M61 Transcription Factor (Internal Marker) (AID 2282937)
Settings: HepG2 Attagene CIS-FACTORIAL M61 internal marker reporter; actives raise or lower the signal
Protocol: ATG_CIS is a cell-based, multiplexed-readout assay that uses HepG2, a human liver cell line, with measurements taken at 24 hours after chemical dosing in a 24-well plate.ATG_M_61_CIS is one of 52 assay component(s) measured or calculated from the ATG_CIS assay. It is designed to make measurements of mRNA induction, a form of inducible reporter, as detected with fluorescence intensity signals by Reverse transcription polymerase chain reaction (RT-PCR) and Capillary electrophoresis technology.Data from the assay component ATG_M_61_CIS was analyzed into 1 assay endpoint. This assay endpoint, ATG_M_61_CIS, was analyzed with bidirectional fitting relative to DMSO as the negative control and baseline of activity. Using a type of inducible reporter, measures of mRNA for gain or loss-of-signal activity can be used to understand the background control at the transcription factor-level as they relate to the gene . Furthermore, this assay endpoint can be referred to as a secondary readout, because this assay has produced multiple assay endpoints where this one serves a background control function. To generalize the intended target to other relatable targets, this assay endpoint is annotated to the background measurement intended target family, where the subfamily is internal marker.
Human liver HepG2 cells are transiently transfected with multiple reporter transcription units (MRTUs) in 6-well plates using FuGene 6 reagent (Roche; 3 ml FuGene/1 mg DNA). The MRTU constructs are regulated by a cis-regulating element (promoter). […] A major difference between the CIS and TRANS system is that in CIS activities of endogenous TFs are measured, whereas the TRANS assay evaluates changes in activities of exogenous, chimeric NR-Gal4 proteins. […] At the end of 24 hour incubation, total RNA was isolated using TriZol reagent (Invitrogen). The isolated RNA is then reverse-transcribed using oligo(dT) primer and Mo-MLV reverse transcriptase (Invitrogen) with DNAse I (Ambion) treatment for 30 min. The one-tenth of the produced cDNA was amplified by PCR using Taq DNA polymerase (Invitrogen) and two reporter sequence-specific primers. The PCR products were fluorescently labeled by primer extension with 6-arboxyfluorescein (6-FAM) 5'-labeled reporter sequence-specific primer (2 min at 95 C, 20 s at 68 C and 10 min at 72 C) and these products were digested with 5U of HpaI (New England Biolabs) for 2h at 37 C. The fragments were purified using Qiaquick PCR columns (Qiagen), analyzed on an ABI 3130xL genetic analyzer (Applied Biosystems) with peak positions identified by using a set of X-rhodamine (ROX)-labeled MapMarker1000 molecular weight standards (BioVentures). The raw capillary electrophoresis data was processed using Attagraph software (Attagene).

| SMILES | outcome |
| --- | --- |
| CN1COCN(Cc2cnc(Cl)s2)C1=N[N+](=O)[O-] | inactive |
| Cc1nn(-c2cc(NS(C)(=O)=O)c(Cl)cc2Cl)c(=O)n1C(F)F | inactive |
| CCOP(=S)(OCC)Oc1ccc2c(C)c(Cl)c(=O)oc2c1 | inactive |
| C#CC(C)(C)NC(=O)c1cc(Cl)cc(Cl)c1 | inactive |
| CC(C)=CC1C(C(=O)OCN2C(=O)C3=C(CCCC3)C2=O)C1(C)C (stereo not given) | inactive |
| COP(=O)(NC(C)=O)SC (stereo not given) | inactive |
| O=C(O)c1cc(Oc2ccc(C(F)(F)F)cc2Cl)ccc1[N+](=O)[O-] | inactive |
| FC(F)C(F)(F)OCC(Cn1cncn1)c1ccc(Cl)cc1Cl (stereo not given) | inactive |
| COP(=O)(OC)C(O)C(Cl)(Cl)Cl (stereo not given) | inactive |
| CC(C1CC1)C(O)(Cn1cncn1)c1ccc(Cl)cc1 (stereo not given) | inactive |
| CCOP(=S)(Oc1cnc(C(C)(C)C)nc1)OC(C)C (stereo not given) | inactive |
| CSc1nc(NC(C)C)nc(NC(C)C)n1 | inactive |
| CC1(C(=O)Nc2ccc(O)c(Cl)c2Cl)CCCCC1 | inactive |
| CC(C)N(C(=O)SCC(Cl)=C(Cl)Cl)C(C)C | inactive |
| CSC1=N[C@@](C)(c2ccccc2)C(=O)N1Nc1ccccc1 | inactive |
| CCc1cccc(CC)c1N(COC)C(=O)CCl | inactive |
| C[Si](Cn1cncn1)(c1ccc(F)cc1)c1ccc(F)cc1 | inactive |
| CCC(CC)Nc1c([N+](=O)[O-])cc(C)c(C)c1[N+](=O)[O-] | inactive |
| O=c1ccc(=O)[nH][nH]1 | inactive |
| CCCCOC(=O)c1ccccc1C(=O)O | inactive |

| SMILES | outcome |
| --- | --- |
| CCOP(=O)(OCC)Oc1cc(C)nc(C(C)C)n1 | inactive |
| COP(=O)(OC)OC(Br)C(Cl)(Cl)Br (stereo not given) | inactive |
| CCOP(=S)(OCC)Oc1ccc([N+](=O)[O-])cc1 | inactive |
| COP(=O)(OC)SCn1c(=O)oc2cc(Cl)cnc21 | inactive |
| CCC(=NOC/C=C/Cl)C1=C(O)CC(C2CCOCC2)CC1=O (stereo not given) | inactive |
| CC(=NC#N)N(C)Cc1ccc(Cl)nc1 | inactive |
| C#CCC1=C(C)C(OC(=O)C2C(C=C(C)C)C2(C)C)CC1=O (stereo not given) | inactive |
| CN(C)C(=O)Nc1cccc(C(F)(F)F)c1 | inactive |
| O=[N+]([O-])c1cc(C(F)(F)F)c(Cl)c([N+](=O)[O-])c1Nc1ncc(C(F)(F)F)cc1Cl | inactive |
| N#CSCSC#N | inactive |
| CCC(=O)Nc1ccc(Cl)c(Cl)c1 | inactive |
| CCOP(=S)(OCC)Oc1cc(C)nc(C(C)C)n1 | inactive |
| CCOC(=O)COc1cc(-c2nn(C)c(OC(F)F)c2Cl)c(F)cc1Cl | inactive |
| CNC(=O)ON=C(C)SC | inactive |
| Nc1c(Cl)cc([N+](=O)[O-])cc1Cl | inactive |
| CC(COc1ccc(Oc2ccccc2)cc1)Oc1ccccn1 (stereo not given) | inactive |
| CC1=NNC(=O)N(/N=C/c2cccnc2)C1 | inactive |
| S=C1NCCN1 | inactive |
| Cc1cc(C2CC2)nc(Nc2ccccc2)n1 | inactive |
| CON=C(C(=O)OC)c1ccccc1CON=C(C)c1cccc(C(F)(F)F)c1 | inactive |
